DT40 TDP1 CPT – growth inhibition of DT40 Tdp1-/-;hTDP1 cells with camptothecin (screen for TDP1 inhibitors); chicken DT40 Tdp1-/-;hTDP1 cells + 20 nM CPT, ATP luminescence, 48 h; Potency, µM (highest dose often 46.2 µM), inactives show at the highest dose activity change, negative = growth inhibition, actives largely listed as inhibitors; 420,000 compounds, 12% hits; further: potency means the concentration at half of the fitted maximal effect; nearly all actives have a fitted effect of over 55% in size
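Chicken DT40 Tdp1-/- cells complemented with human TDP1, 400 cells/well, exposed to compounds plus 20 nM camptothecin for at least 48 h at 37 C; viability read as ATP content by CellTiter-Glo luminescence.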
HT1080-NT tox – kills 2HG-producing HT-1080-NT fibrosarcoma cells. 360,000 compounds, 1.6% hits. HT-1080-NT fibrosarcoma viability, CellTiter-Glo ATP luminescence, 48 h. Potency, µM (titrated, usually from 46.1 µM), for the others: top-dose activity, negative = less viability, most hits filed as cytotoxic. AID 686970;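 further: NT is the 2HG producing partner of a matched IDH1 knockdown line; potency means the concentration at half of the fitted maximal effect; 0% = DMSO-treated cells and -100% = media-only wells without cells; nearly all actives have a fitted effect of over 55% in size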
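Viability by CellTiter-Glo luminescence after 48 h compound exposure at 37C of HT-1080-NT cells (750/well, RPMI, 5% FBS). % activity scaled between DMSO wells and medium-only wells, then curve-fitted and categorized by curve class.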
IL-1B inflam inh – inhibitors of inflammasome signaling (IL-1 beta secretion) | THP-1 LPS/ATP IL-1B secretion, AlphaLISA, 16 h; hits give low values | activity change, % at 57.5 µM | 360,000 compounds, 4.7% hits; in the data active means activity change below about -50%; inconclusive means mostly about -30% to -49%
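THP-1 cells pretreated 1 hr with compounds (up to 57.5 uM final), then stimulated with LPS (250 ng/mL final) plus ATP (1.25 mM final); secreted IL-1B measured by AlphaLISA after 16 hr, decreased signal indicating inhibition.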
HT1080 IDH1KD tx – toxicity to HT-1080 IDH1 knockdown cells (counter line) | HT-1080 IDH1 knockdown viability, ATP luminescence, 48 h | Potency, µM (series often up to 46.1 µM), for inactives: top-dose activity, negative = toxicity, usual class: cytotoxic | 360,000 compounds, 2% hits;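 further: potency means the concentration at half of the fitted maximal effect; 0% = DMSO wells and -100% = cell-free medium wells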
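Cytotoxicity counter-line: IDH1KD HT-1080, 48 h, CellTiter-Glo. Curves classed by r2, magnitude and activity.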
ELG1 DNA repair – ELG1-dependent DNA repair inhibition. HEK293T ELG1-luciferase reporter, luminescence, 16 h; DNA damage induced by 5-fluorouridine. Potency, µM (top dose mostly 46.1 µM), without a hit: at the highest dose activity change, negative = inhibition, actives largely listed as inhibitors. 330,000 compounds, 2.3% hits; further: potency means the concentration at half of the fitted maximal effect; nearly all actives have a fitted effect of over 55% in size
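5-Fluorouridine DNA damage + compound/DMSO, 2,000 cells/well, 16 h, 37 °C/5% CO2. ONE-Glo, 30 min RT, luminescence. Readout = decrease in reporter signal.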
DT40 TDP1 no CPT – qHTS for Inhibitors of human tyrosyl-DNA phosphodiesterase 1 (TDP1): qHTS in cells in absence of CPT. DT40 Tdp1-/- hTDP1 cells, no CPT, ATP luminescence, 48 h. Potency, µM (top dose mostly 46.2 µM), for inactives: top-dose activity change, negative = growth inhibition, usual class: inhibitors. 420,000 compounds, 15% hits; further: potency means the concentration at half of the fitted maximal effect; nearly all actives have a fitted effect of over 55% in size
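Readout: luminescence from CellTiter-Glo after 30 min in the dark at RT. Cells: DT40 Tdp1-/- with stable hTDP1, 400/well. Exposure: compounds alone, ≥48 hr, 37 °C.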
An asterisk follows results filed as active; ? = inconclusive; / = no result shown; [ ] = remark or other dose. Hits are enriched below; roughly 19% of the tested compounds scored in any of these assays. Unless noted, the call rests on the fitted dose curve; in most records, active means well fitted curve in the direction sought with a large enough effect; inconclusive means small, poorly fitted or top-dose-only effect, or another doubt; inactive means no such curve, though single readings can be large; an effect the other way counts as inactive or inconclusive. Unless noted, on the % scale 0 is the no-effect control and ±100 the full control effect.

SMILES | DT40 TDP1 CPT | HT1080-NT tox | IL-1B inflam inh | HT1080 IDH1KD tx | ELG1 DNA repair | DT40 TDP1 no CPT
O=C(NC(=S)Nc1cccc(Cl)c1N1CCOCC1)c1cccs1 | ? | -5.7% | 2.2 | -1.7% | ? | 25.9µM*
COc1cc(/C=C/C(=O)OCC(=O)NCCc2ccccc2)cc(OC)c1OC | 0.7% | -3.9% | 17.0 | -4.3% | 7.8% | -3.7%
Oc1ccc(C[C@H]2CN([C@@H](Cc3ccc(O)cc3)CN3CCC[C@@H]3CN3C(=S)NC[C@@H]3Cc3ccccc3)C(=S)N2CC2CCCCCC2)cc1 | 16.4µM* | 11.6µM* | -51.2* | 16.4µM* | / | 23.1µM*
COc1ccc2c(C)cc(SCC(=O)Nc3nsc(-c4ccccc4C)n3)nc2c1 | ? | / | / | / | / | 14.6µM*
CN(CCOc1ccccc1)C(=O)c1cc(S(=O)(=O)N2CCCCC2)ccc1Cl | ? | -11.9% | -65.2* | -1.9% | -1.3% | ?
COc1ccc(CN2CCCC(n3cc(C(=O)N4CCCCC4)nn3)C2)cc1OC (stereo unspecified) | 1.0%[9.04 µM] | / | / | / | / | -5.3%
COC(=O)/C(C#N)=C/c1c(Oc2cccc(C)c2)nc2ccccn2c1=O | -4.7% | 16.7% | -7.1 | 8.3% | -2.0% | -38.5%
O=C(c1cccc(F)c1)N1CCC2(CC1)CCN(c1cccc(-c3ccccc3)c1)CC2 | ? | / | / | / | / | 16.4µM*
COc1ccc(-c2csc3ncnc(N4CCN(Cc5ccccc5)CC4)c23)cc1 | ? | 1.4% | -3.1 | 0.1% | ? | ?
CCN(Cc1ccccc1)C(=O)c1c(-c2ccccc2Cl)noc1C | ? | -0.2% | 27.6 | 7.3% | 13.0% | 11.6µM*
COc1ccc(-c2cc(-c3ccccc3)nc(NN)n2)cc1OC | 3.66µM* | ? | ? | ? | ? | ?
COc1ccc2cc(C#N)c(N3CCN(C(=O)c4ccccc4C)CC3)nc2c1 | ? | ? | / | ? | 13µM* | ?
COc1ccc(CCNC2=C(Cl)C(=O)N(CCc3ccccc3)C2=O)cc1OC | ? | -1.7% | -0.2 | -4.0% | ? | 20.6µM*
Cc1ccc2c(=O)cc(C(=O)Nc3ccc(S(=O)(=O)Nc4onc(C)c4C)cc3)oc2c1C | -4.4% | / | / | / | / | -9.3%
COc1ccc2c(c1)Cc1sc(NC(=O)c3cccnc3)nc1-2 | ? | 16.7% | ? | 5.0% | -6.3% | 20.6µM*
CC(C)NC(=O)C1(C)CSCC(=O)N1C1CCN(Cc2ccccc2)CC1 (stereo unspecified) | 4.0% | 14.2% | -16.8 | 3.8% | / | -7.6%
CCc1ccc(NC(=O)C2CCN(S(=O)(=O)c3c(C)noc3/C=C/c3ccco3)CC2)cc1 | ? | / | / | / | / | -28.3%
Nc1nonc1-c1nc2ccccc2n1CC(=O)Nc1ccc(F)cc1 | 14.6µM* | / | / | / | / | 9.2µM*
Cc1ccc(-n2nc(C)c3c2OC(N)=C(C#N)C3c2ccccc2F)cc1 (stereo unspecified) | ? | -8.8% | 9.1 | 2.7% | ? | -28.7%
CC1CCCN(CCCNC(=O)c2cc3c(s2)-c2ccccc2OC3)C1 (stereo unspecified) | ? | 20.6µM* | -77.2* | ? | ? | ?
Cc1cc(NC(=O)COc2cccc(Oc3ccccc3)c2)no1 | 13µM* | ? | 27.2 | ? | 1.7% | ?
C#CCN(C[C@H]1[C@H](OC(=O)NC2CC2)[C@H](OC(=O)NC2CC2)C[C@@H](C(=O)OC)[C@H]1C(=O)OC)S(=O)(=O)c1ccc(C)cc1 | -28.0% | 13.1% | -25.3 | 4.3% | / | ?
COc1ccc(-c2csc(NC(=O)C3CSC4(C)CCC(=O)N34)n2)cc1OC (stereo unspecified) | -7.3% | -13.3% | -12.9 | -20.6% | 18.8% | -4.4%
CC(=O)N1CCN(C(=O)CNC(=O)c2ccc(Br)o2)CC1 | 3.5% | 6.8% | 7.2 | 3.1% | 14.8% | 5.8%
COc1ccc(-n2nnc3c(SC(C(C)=O)C(=O)N(C)C)ncnc32)cc1 (stereo unspecified) | 18.4µM* | 3.2% | 0.0 | 17.5% | ? | 16.4µM*
SMILES | DT40 TDP1 CPT | HT1080-NT tox | IL-1B inflam inh | HT1080 IDH1KD tx | ELG1 DNA repair | DT40 TDP1 no CPT
Cc1onc(-c2ccccc2)c1C(=O)/C=C/N(C)C | 1.9% | -11.1% | 2.8 | 8.1% | 5.4% | -6.8%
Cc1c(Cl)cccc1NC(=O)Nc1nnc(N(C)C2CCCCC2)s1 | 14.6µM* | / | / | / | / | 16.4µM*
Cc1cccc(CCN2CCN=C2Nc2ccccc2)c1 | ? | -26.8% | -23.3 | -7.6% | 13.3% | -25.6%
CCN(CC)C(=O)CSC1=C(C#N)C(c2cccs2)C=C(C)N1 (stereo unspecified) | ? | 2.1% | -12.8 | -2.3% | -12.5% | 23.1µM*
Cc1ccc(F)cc1C(=O)N1CCCC(c2cc(C(=O)NCc3ccccc3)no2)C1 (stereo unspecified) | ? | 6.7% | -7.9 | 3.6% | / | ?
CCC(C)c1ccccc1NC(=S)NC(=O)c1ccco1 (stereo unspecified) | 23.1µM* | 3.6% | 0.0 | 11.5% | ? | 13µM*
O=C(COc1ccc([N+](=O)[O-])cc1)NNC(=O)Nc1ccccc1F | -13.9% | 4.11µM* | 11.3 | 3.66µM* | -5.2% | 17.8%
CSc1nnc2[nH]c(=O)cc(C)n12 | 12.1% | / | / | / | / | -8.4%
COc1ccc(CCNC(=O)C(=O)NCc2cccs2)cc1OC | ? | -18.2% | 28.5 | -5.6% | -1.7% | 29.1µM*
N/C(=N\c1nc2c(c(=O)[nH]1)CCCC2)Nc1ccccc1 | -26.7% | -1.9% | 5.8 | 0.3% | 14.3% | ?
Cc1cccc(NC(=O)C(C)OC(=O)CNC(=O)C2CCCCC2)c1 (stereo unspecified) | -11.7% | 11.8% | -14.8 | -0.6% | / | -6.1%
Cc1ccccc1CNc1ncnc2cc(Cl)ccc12 | -5.6% | ? | 52.8 | ? | -6.5% | ?
N=c1c2ccccc2nc2n1CCCCCCCCCCC2 | 5.17µM* | ? | -86.6* | 23.1µM* | / | 7.31µM*
CC(C)CN1C(=O)C(=O)N(CC(=O)N2CCN(c3ccccc3)CC2)C1=O | -4.6% | 5.0% | 6.6 | 0.5% | 18.4% | 16.7%
COc1ccc(CCNc2cc(C)nc(N)n2)cc1OC | ? | 4.4% | -2.0 | -2.6% | -0.4% | ?
COc1ccc(C(=O)N2CCC(c3ccncc3)CC2)cc1OC | -26.1% | / | / | / | / | -7.7%

From PubChem
